Results taken from paper PMC5540273 (PLoS ONE, 2017).

Each compound was assayed on ALK. Conditions: concentration: 1 μM, replicates: in singlicate; n = 1.
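Further: KINOMEscan kinase panel screen.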

SMILES | %Inh [%]
CCC(=O)c1c(-c2ccccc2)c2cc(Cl)ccc2c(=O)n1Cc1cc(S(C)(=O)=O)n(CC(F)F)n1 | 0
CCC(=O)c1c(-c2ccccc2)c2cc(Cl)ccc2c(=O)n1Cc1cc(S(C)(=O)=O)n(CC(N)=O)n1 | 0
O=C(Nc1ccc2c(c1)OCO2)NC1CCN(c2ccnc(NCc3ccc(F)cc3)n2)CC1 [GSK1379859] | 9
Cn1c(=O)c(F)c(Nc2ccc(I)cc2F)c2c(=O)n(OC[C@H](O)CO)cnc21 | 0
Nc1nccc2scc(-c3ccc4c(c3)CCN4C(=O)Cc3ccccc3)c12 [GSK2576924] | 0
C[C@@H]1CC[C@H](C(=O)NC2CCCCC2)CN1c1cc(-c2ccc3c(N)n[nH]c3c2)nc(N)n1 [GSK2291363] | 29
O=C(NCCNc1ccnc(Nc2ccc(F)cc2)n1)Nc1ccc2c(c1)OCO2 [GSK1379882] | 24
CCS(=O)c1ccc(-c2coc3ccc(-c4nnc(C)o4)cc23)cc1 (centres unmarked) | 5
Cc1cccc(-c2cc(-c3c[nH]nc3-c3ccccn3)ccn2)c1 [GW679395] | 30
CN1C(=O)C(Nc2ccccc2)=C(c2ccccc2)C1=O [SB-300079] | 7
COc1cccc(-n2cnc3c(N)ncnc32)c1 [SKF-97416] | 56
COc1ccc(CNC(=O)NC2CCN(c3ccnc(Nc4ccc(F)cc4)n3)C2)cc1 (centres unmarked) [GSK1379706] | 0
Nc1n[nH]c2nnc(-c3ccccc3)c(-c3ccccc3)c12 [GW554060] | 35
Cc1nnc(-c2ccc3ncn(-c4ccc(S(C)=O)cc4)c3c2)o1 (centres unmarked) | 6
CCn1c(-c2nonc2N)nc2ccccc21 [SB-693162/GW549034] | 0
O=C(Nc1n[nH]c2cc(-c3ccccc3F)ccc12)C1CC1 [SB-733371] | 0
CC(C)(C)c1ccc(C(=O)Nc2cn3cc(-c4ccccc4)ccc3n2)cc1 | 0
Nc1ncnc2c1ncn2-c1cccc2ccccc12 [SKF-97184] | 0
CCCC(=O)Nc1n[nH]c2ncc(-c3cccc4ccccc34)cc12 [SB-642057] | 29

SMILES | %Inh [%]
Cc1cccc(-c2nc(Nc3ccc4c(cnn4C)c3)c3ccccc3n2)n1 [GW876731] | 0
COC(=O)c1c(-c2ccccc2)c2cc(Br)ccc2c(=O)n1Cc1ccc(NC(=O)CCC(=O)O)cc1 | 52
O=C1NC(=O)C(c2ccccc2)=C1Nc1cccc(O)c1 [SB-390534] | 0
CCCNC(=O)Nc1ccc(Oc2ncnc3ccn(C)c23)cc1 | 0
COc1cc2nccc(Nc3cccc(Oc4ccccc4)c3)c2cc1OC.Cl [GW284543] | 1
COc1cc2ncn(-c3cc(OCCCc4ccccc4)c(C(N)=O)s3)c2cc1OC [GSK205189] | 0
CCn1c(-c2ccoc2)nc2cnccc21 [SB-733887] | 31
COc1ccc(-c2coc3ccc(-c4nnc(SCc5cccc(C#N)c5)o4)cc23)cc1 | 0
COC(=O)c1c(-c2ccccc2)c2cc(C)ccc2c(=O)n1Cc1ccccc1 | 0
CCc1nc(-c2cccc(C)c2)c(-c2ccncc2)s1 | 0
Cc1ccc(Oc2ccc(Nc3ncnc4cc[nH]c34)cc2C)cn1 | 7
COc1cccc(C2=C(N(C)c3ccccc3)C(=O)NC2=O)c1 [SB-334865] | 24
COc1ccc(-n2cnc3c(N)ncnc32)cc1 [SKF-97236] | 0
Cc1c(Cn2c(C)nn3c(=O)cc(N4CCO[C@H](C)C4)nc23)cccc1C(F)(F)F [GSK2373690] | 22
COc1cc(Nc2nccc(N3CCC(NC(=O)C(C)c4ccc(Cl)cc4)C3)n2)cc(OC)c1OC (centres unmarked) [GSK1379757] | 22
COc1cc2ncn(-c3cc(OCc4ccc(S(C)(=O)=O)cc4)c(C(N)=O)s3)c2cc1OC [GW869979] | 26
Cc1nnc(-c2ccc(C)c(-c3ccc(C(=O)O)cc3)c2)o1 [GW608005] | 1
COc1ccc(-c2cc3c(C)nc(N)nc3n([C@H]3CC[C@H](O)CC3)c2=O)cn1 | 0

Each compound was assayed on T1, AMPK-alpha1. Conditions: concentration: 1 μM, replicates: in singlicate; n = 1.
T1 construct: gene PRKAA1

SMILES | %Inh [%]
CCC(=O)c1c(-c2ccccc2)c2cc(Cl)ccc2c(=O)n1Cc1cc(S(C)(=O)=O)n(CC(F)F)n1 | 0
CCC(=O)c1c(-c2ccccc2)c2cc(Cl)ccc2c(=O)n1Cc1cc(S(C)(=O)=O)n(CC(N)=O)n1 | 0
O=C(Nc1ccc2c(c1)OCO2)NC1CCN(c2ccnc(NCc3ccc(F)cc3)n2)CC1 [GSK1379859] | 0
Cn1c(=O)c(F)c(Nc2ccc(I)cc2F)c2c(=O)n(OC[C@H](O)CO)cnc21 | 0
Nc1nccc2scc(-c3ccc4c(c3)CCN4C(=O)Cc3ccccc3)c12 [GSK2576924] | 0
C[C@@H]1CC[C@H](C(=O)NC2CCCCC2)CN1c1cc(-c2ccc3c(N)n[nH]c3c2)nc(N)n1 [GSK2291363] | 7
O=C(NCCNc1ccnc(Nc2ccc(F)cc2)n1)Nc1ccc2c(c1)OCO2 [GSK1379882] | 0
CCS(=O)c1ccc(-c2coc3ccc(-c4nnc(C)o4)cc23)cc1 (centres unmarked) | 26
Cc1cccc(-c2cc(-c3c[nH]nc3-c3ccccn3)ccn2)c1 [GW679395] | 0
CN1C(=O)C(Nc2ccccc2)=C(c2ccccc2)C1=O [SB-300079] | 0
COc1cccc(-n2cnc3c(N)ncnc32)c1 [SKF-97416] | 2
COc1ccc(CNC(=O)NC2CCN(c3ccnc(Nc4ccc(F)cc4)n3)C2)cc1 (centres unmarked) [GSK1379706] | 0
Nc1n[nH]c2nnc(-c3ccccc3)c(-c3ccccc3)c12 [GW554060] | 0
Cc1nnc(-c2ccc3ncn(-c4ccc(S(C)=O)cc4)c3c2)o1 (centres unmarked) | 0
CCn1c(-c2nonc2N)nc2ccccc21 [SB-693162/GW549034] | 7
O=C(Nc1n[nH]c2cc(-c3ccccc3F)ccc12)C1CC1 [SB-733371] | 0
CC(C)(C)c1ccc(C(=O)Nc2cn3cc(-c4ccccc4)ccc3n2)cc1 | 0
Nc1ncnc2c1ncn2-c1cccc2ccccc12 [SKF-97184] | 0
CCCC(=O)Nc1n[nH]c2ncc(-c3cccc4ccccc34)cc12 [SB-642057] | 37

SMILES | %Inh [%]
Cc1cccc(-c2nc(Nc3ccc4c(cnn4C)c3)c3ccccc3n2)n1 [GW876731] | 0
COC(=O)c1c(-c2ccccc2)c2cc(Br)ccc2c(=O)n1Cc1ccc(NC(=O)CCC(=O)O)cc1 | 21
O=C1NC(=O)C(c2ccccc2)=C1Nc1cccc(O)c1 [SB-390534] | 0
CCCNC(=O)Nc1ccc(Oc2ncnc3ccn(C)c23)cc1 | 0
COc1cc2nccc(Nc3cccc(Oc4ccccc4)c3)c2cc1OC.Cl [GW284543] | 12
COc1cc2ncn(-c3cc(OCCCc4ccccc4)c(C(N)=O)s3)c2cc1OC [GSK205189] | 28
CCn1c(-c2ccoc2)nc2cnccc21 [SB-733887] | 10
COc1ccc(-c2coc3ccc(-c4nnc(SCc5cccc(C#N)c5)o4)cc23)cc1 | 7
COC(=O)c1c(-c2ccccc2)c2cc(C)ccc2c(=O)n1Cc1ccccc1 | 0
CCc1nc(-c2cccc(C)c2)c(-c2ccncc2)s1 | 0
Cc1ccc(Oc2ccc(Nc3ncnc4cc[nH]c34)cc2C)cn1 | 0
COc1cccc(C2=C(N(C)c3ccccc3)C(=O)NC2=O)c1 [SB-334865] | 6
COc1ccc(-n2cnc3c(N)ncnc32)cc1 [SKF-97236] | 16
Cc1c(Cn2c(C)nn3c(=O)cc(N4CCO[C@H](C)C4)nc23)cccc1C(F)(F)F [GSK2373690] | 0
COc1cc(Nc2nccc(N3CCC(NC(=O)C(C)c4ccc(Cl)cc4)C3)n2)cc(OC)c1OC (centres unmarked) [GSK1379757] | 17
COc1cc2ncn(-c3cc(OCc4ccc(S(C)(=O)=O)cc4)c(C(N)=O)s3)c2cc1OC [GW869979] | 0
Cc1nnc(-c2ccc(C)c(-c3ccc(C(=O)O)cc3)c2)o1 [GW608005] | 0
COc1ccc(-c2cc3c(C)nc(N)nc3n([C@H]3CC[C@H](O)CC3)c2=O)cn1 | 0
